Assay outcomes (PubChem)
The sample as a whole holds a higher share of hits than the screen did.
FECH inh = inhibitors of human ferrochelatase, primary screen, biochemical, purified FECH, Ni-mesoporphyrin absorbance | actives 3.3% (n = 20,000) | Ni-mesoporphyrin absorbance 550 nm | Ferrochelatase, mitochondrial (Homo sapiens), P22830 | calls only at 10 µM (by protocol);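 active means enzyme reaction rate more than 3 SD below the solvent-only control wells on the same plate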;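 further: lower slope than DMSO wells means FECH inhibition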
Target sequence (P22830 whole entry, looked up): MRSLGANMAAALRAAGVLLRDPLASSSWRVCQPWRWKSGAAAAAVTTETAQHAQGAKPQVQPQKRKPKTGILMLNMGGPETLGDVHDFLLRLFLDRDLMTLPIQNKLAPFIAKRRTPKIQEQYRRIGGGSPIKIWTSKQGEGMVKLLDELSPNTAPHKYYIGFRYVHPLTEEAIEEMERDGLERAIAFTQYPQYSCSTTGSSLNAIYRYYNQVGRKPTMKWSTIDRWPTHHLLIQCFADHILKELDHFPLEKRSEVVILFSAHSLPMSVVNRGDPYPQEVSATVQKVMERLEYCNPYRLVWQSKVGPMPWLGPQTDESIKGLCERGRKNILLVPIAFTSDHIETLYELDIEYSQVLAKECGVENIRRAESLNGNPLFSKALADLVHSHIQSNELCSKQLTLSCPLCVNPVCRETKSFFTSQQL
Calls only; – = inactive; + = active, no number.

SMILES	FECH inh
Cc1ccc(C(=O)NCCc2ccc(S(N)(=O)=O)cc2)cc1NC(=O)C1=CSCCO1	–
FC(F)(F)CCc1ccnc(NCc2ccc3c(c2)OCCCO3)n1	–
Cc1[nH]cnc1CN(C)CCCc1cnn(C)c1	–
COc1cccc(C(=O)C2CCCN(C(=O)c3cnc(C4CC4)nc3)C2)c1 (centres undefined)	–
CCOc1ccc(CNC(=O)c2ccccc2NC(=O)c2nsc3ccccc23)cc1OC	–
Cc1cccc(C(=O)N(Cc2nc3nc(C)cc(C)n3n2)c2cccc(C)c2)c1	–
O=C(c1csc(S(=O)(=O)Nc2ccccc2F)c1)N1CCCCC1	–
COC(=O)C1CCN(S(=O)(=O)c2cc(N3C(=O)CCS3(=O)=O)ccc2C)CC1	+
CCOC(=O)c1ccc(NC(=O)CN2CCCN(Cc3ccc(C)cc3)S2(=O)=O)cc1	–
Cc1cccc(N(Cc2nc3nc(C)cc(C)n3n2)C(=O)CC(C)C)c1	–
O=C(CCCn1nnc(-c2ccc(F)cc2)n1)Nc1cnc2n1CCCC2	–
Cc1ccc(NC(=O)CN2CCCN(Cc3cccc(F)c3)S2(=O)=O)c(C)c1	–
COc1ccccc1C(=O)Nc1cccc(OCc2cc(=O)n3cc(Cl)ccc3n2)c1	+
Cc1ccc(C2=CC(c3c(F)cccc3Cl)n3nc(NC(=O)c4ccc(Cl)cc4)nc3N2)cc1 (centres undefined)	–
CCOc1ccc(-c2cc(C(=O)NCc3ccc(S(N)(=O)=O)cc3)no2)cc1	+
O=c1cc(CNc2ccccc2F)nc2nc(NCc3ccc(F)cc3)[nH]n12	–
CCOC(C)c1n[nH]c(=O)n1Cc1cccs1 (centres undefined)	–
CCOc1ccc(C(=O)NCc2nc3cccnc3n2Cc2ccc(C)cc2)cc1	–
CCOc1ccc(NC(=O)CN2CCCN(Cc3cccc(Cl)c3)S2(=O)=O)cc1	+
CC(C)n1nnc2cc(C(=O)Nc3ccc(S(N)(=O)=O)cc3)ccc21	–
Cc1cccc(Cn2nc(C)c3c2NC(=O)CC3c2nc(C)ccc2O)c1 (centres undefined)	–
CCOC(=O)c1cc2n(n1)CC(C)(C(=O)NCCC(C)C)N(c1cc(OC)cc(OC)c1)C2=O (centres undefined)	–
CCCc1c(C)nc2ncnn2c1Sc1ccc(NC(=O)c2ccccc2OC)cc1	–
CCc1cc(Sc2ccc(NC(=O)Nc3ccc(Br)cc3)cc2)n2ncnc2n1	+
Cc1cnc(N2CCN(CC(C)C)C(CCO)C2)nc1N(C)C (centres undefined)	–
SMILES	FECH inh
COc1ccc(CC(=O)NCCn2c(-c3ccccc3)nc3cccnc32)c(Cl)c1	–
CCOC(=O)c1cc2n(n1)CC(C)(C(=O)NCCC(C)C)N(c1cc(C)cc(C)c1)C2=O (centres undefined)	+
Cc1cccc(N(Cc2nc3nc(C)cc(C)n3n2)C(=O)Cc2ccccc2)c1	–
CCOC(=O)c1cc2ccsc2n1CC(=O)Nc1cccc(Cl)c1	–
CCOc1ccc(Nc2nc(N(CC)CCO)nc3c2cnn3-c2ccccc2)cc1	–
CN(C)Cc1cccc(CNc2ncnc3c2CCNC3)c1	–
O=C(CN1N=C(c2ccccc2)c2ccccc2S1(=O)=O)Nc1cccc(Cl)c1	+
CCn1c(C2CCN(C(=O)c3cc4c(C)cccc4n3C)CC2)n[nH]c1=O	–
COc1ccc(Nc2nc(N(C)C)nc3c2cnn3-c2ccccc2)cc1	+
Cc1ccc(-c2cc(C(=O)Nc3ccc(S(N)(=O)=O)cc3)no2)cc1C	+
CC(=O)c1ccc(NC(=O)CN2CCCN(Cc3ccccc3)S2(=O)=O)cc1	–
CCOC(=O)C1CCN(S(=O)(=O)c2cc(N3C(=O)CCS3(=O)=O)ccc2OC)CC1	–
CC(C)C(=O)Nc1nc2n(n1)C(c1ccc(Cl)cc1)C=C(c1ccc(Cl)cc1)N2 (centres undefined)	–
Cc1ccc(NC(=O)CN2CCN(Cc3cc(C)ccc3C)S2(=O)=O)cc1	–
CC(C)=CCN1CCNC(=O)C1CC(=O)O (centres undefined)	–
O=c1cc(CNc2ccc(Br)cc2)nc2nc(NCc3ccc(F)cc3)[nH]n12	–
Cc1ccsc1CN(Cc1cccnc1N1CCOCC1)CC(C)C	–
Cc1cc(F)ccc1NC(=O)CCNC(=O)c1cnn2c1CCCC2	–
Cc1ccc(-c2cc(C(=O)NCCc3ccc(S(N)(=O)=O)cc3)no2)cc1	–
COc1ccc(CNC(=O)CN2CCCN(Cc3cccc(Cl)c3)S2(=O)=O)cc1	–
O=C(CN1CCCN(Cc2ccccc2)S1(=O)=O)Nc1cccc(Cl)c1	–
Cc1cc(C)c(S(=O)(=O)NCc2nc3cccnc3n2C2CCCC2)cc1C	–
Cc1nnc(-c2ccc(-c3cc(NCCO)nc4[nH]ccc34)cc2)o1	–
CC(C)(C)NC(=O)C1CCN(c2ccc(-c3cccs3)nn2)CC1	–
CN(C)CCNC(=O)c1ccc(CN2C(=O)CCn3nc(-c4cccc(Cl)c4)cc32)cc1	–
SMILES	FECH inh
CCCc1cc(=O)n2[nH]c(CNc3cccc(C)c3)nc2n1	+
COc1ccccc1-c1nc(Cn2c(=O)c3cnc(-c4ccc(C)cc4)nc3n(C)c2=O)c(C)o1	+
Cc1cc(Nc2ccc(OC(=O)c3cccc(Cl)c3)cc2)n2nc(-c3cccnc3)nc2n1	–
Cc1ccc(CN2CCN(CC(=O)Nc3ccccc3F)S2(=O)=O)cc1	–
Cc1cc(N(C)C)nc(N2CCN(S(=O)(=O)c3ccccc3)CC2)n1	+
Cc1cc(C(F)(F)F)nc(CNC(=O)c2cn(-c3ccccc3)nn2)n1	–
Nc1ccc(S(=O)(=O)N2CCOCC2)cc1S(N)(=O)=O	+
C/C=C/Cc1nnc(C(=O)N2CCCC(CO)(CC(C)C)C2)o1 (centres undefined)	–
Cc1ccccc1Cn1c(=O)c2cnc(-c3cccs3)nc2n(C)c1=O	–
O=S(=O)(NCCn1c(-c2ccc(F)cc2)nc2cccnc21)c1ccccc1	–
CNC(=O)c1ccc(Cn2c(=O)c3cc(OC)c(OC)cc3n(CC(N)=O)c2=O)cc1	–
COc1cccc(OCC(=O)Nc2cc(C)nn2-c2ncnc3c2cnn3-c2cccc(C)c2C)c1	–
CCOc1ccc(-c2nc(SCC(=O)Nc3ccc(OC)c(OC)c3)n3[nH]c(=O)cc3n2)cc1	–
COc1ccc(C(=O)Nc2cccc(OCc3cc(=O)n4ccc(C)cc4n3)c2)cc1	–
CC(=O)N1c2ccc(S(=O)(=O)N3CCOCC3)cc2CC1C(=O)N1CCOCC1 (centres undefined)	–
Cc1cc(C)n2nc(CN(C(=O)c3ccco3)c3ccc(F)cc3)nc2n1	+
COC(=O)C1CCN(S(=O)(=O)c2ccc(N3C(=O)CCS3(=O)=O)cc2)CC1	–
CCn1ncnc1CN1CCOC(Cc2cccc3ccccc23)C1 (centres undefined)	–
COc1ccc(Nc2cc(C)nc(Nc3ccc(NC(=O)c4ccccc4OC)cc3)n2)cc1	+
CCc1c(C)nc2ncnn2c1Sc1ccc(NC(=O)c2ccccc2Cl)cc1	–
CC(C)Cc1ccc(CN2CCC(N)(C(=O)O)C2)s1 (centres undefined)	–
O=C1CC2(CCN(C(=O)c3cccc(-c4ccccc4F)c3)CC2)CN1	–
COc1ccccc1N1CCN(S(=O)(=O)c2cc(N3C(=O)CCS3(=O)=O)ccc2C)CC1	–
CNc1ncccc1C(=O)N1CCOC(C(F)(F)F)C1 (centres undefined)	–
O=C(CC1CCN(S(=O)(=O)c2ccccc2)CC1)NCc1cccnc1	–
CC(C)Cn1c(CNS(C)(=O)=O)nc2cccnc21	+
CCC(=O)Nc1ccccc1-c1nnc(SC(C)C(=O)Nc2ccc(C)cc2C)[nH]c1=O (centres undefined)	–
O=c1cc(CNc2cccc(C(F)(F)F)c2)nc2nc(NCc3ccc(F)cc3)[nH]n12	–
NS(=O)(=O)c1ccc(CCNC(=O)c2cc(-c3ccc(Cl)cc3)on2)cc1	–
